Screening results from PubChem.
Most compounds without a hit are left out; they make up all but 22% or so of the library.
Pf growth 48h: Primary qHTS for delayed death inhibitors of the malarial parasite plastid, 48 hour incubation; P. falciparum luciferase growth in erythrocytes, 48 h; Potency, µM (series often up to 28.7 µM), usual class: inhibitors; hit rate 5.9% among 310,000; AID 504832, 2011
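In quantitative HTS format, infected erythrocytes bearing luciferase-reporter parasites were treated for a single generation at 37 C. Luminescence after adding detection reagent served as the growth measure.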
LmPK inhibitor: qHTS Assay for Inhibitors of Leishmania Mexicana Pyruvate Kinase (LmPK); Q27686; purified LmPK, Kinase-Glo ATP luminescence, 1 h; Potency, µM (titrated, usually from 57.5 µM), most hits filed as inhibitors; hit rate 0.37% among 290,000; AID 1721, 2009
Target sequence (Q27686 whole entry, looked up): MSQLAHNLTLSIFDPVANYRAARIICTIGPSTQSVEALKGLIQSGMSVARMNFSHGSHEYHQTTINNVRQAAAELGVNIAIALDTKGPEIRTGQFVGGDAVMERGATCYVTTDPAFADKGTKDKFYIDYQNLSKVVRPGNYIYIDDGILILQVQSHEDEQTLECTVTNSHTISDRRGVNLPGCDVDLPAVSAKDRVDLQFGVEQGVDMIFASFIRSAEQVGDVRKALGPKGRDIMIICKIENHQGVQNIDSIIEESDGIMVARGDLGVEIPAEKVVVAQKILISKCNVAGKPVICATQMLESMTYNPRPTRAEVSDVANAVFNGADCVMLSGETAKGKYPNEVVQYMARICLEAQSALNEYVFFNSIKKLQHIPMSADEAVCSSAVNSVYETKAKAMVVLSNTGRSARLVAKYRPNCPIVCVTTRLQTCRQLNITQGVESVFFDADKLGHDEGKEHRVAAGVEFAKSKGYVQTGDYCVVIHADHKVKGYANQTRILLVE
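qHTS format; LmPK 0.1 nM; substrates PEP 0.5 mM and ADP 0.1 mM. One-hour room-temperature incubation, then coupled luciferase luminescence; 0.5 nM enzyme wells mark activation.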
CHX counter-1: Cycloheximide Counterscreen for Small Molecule Inhibitors of Shiga Toxin. max response, %. hit rate 12% among 300,000. cell reporter, cycloheximide protein synthesis inhibition counterscreen; in the data active = max response mostly above about 13%, no sharp cut-off; inactive = mostly below about 14%; also: read at 38.3 µM for the half of the compounds with a filed dose
Shiga toxin inh: A qHTS for Small Molecule Inhibitors of Shiga Toxin; Vero cells, Shiga toxin protein synthesis inhibition reporter; inhibition, % at 38.7 µM; hit rate 9.2% among 290,000; in the data active = inhibition mostly above about 28%, no sharp cut-off; inactive = mostly below about 43%
Pf growth 96h: Primary qHTS for delayed death inhibitors of the malarial parasite plastid, 96 hour incubation; P. falciparum luciferase reporter growth, 96 h; hit rate 6.9% among 320,000; Potency, µM (top dose mostly 28.7 µM), actives largely listed as inhibitors
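Luminescence readout: decreased luciferase signal marks inhibited growth of reporter-expressing P. falciparum in infected red cells (2% hematocrit, 0.05% parasitemia final), exposed to compound two generations (96 h, 37 C, 5% CO2).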
CHX counter-2: Cycloheximide Counterscreen for Small Molecule Inhibitors of Shiga Toxin (Confirmatory); Potency, µM (titrated, usually from 38.3 µM), hits mostly activators; AID 2318, 2010; hit rate 3% among 510; Cycloheximide counterscreen, protein synthesis reporter, Shiga toxin assay; shares compounds with Shiga toxin inh; calls by dose curve
Large screens that a line does not name were inactive (follow-up assays come after a bar, where shown). Unless noted, calls follow the shape of the dose curve; as a rule, active = well fitted inhibition curve with a large enough effect; inconclusive = small, poorly fitted or top-dose-only effect, or another doubt; inactive = no such curve, though single readings can be large or run the other way.

Cn1c(SCC(=O)N/N=C/c2cc([N+](=O)[O-])ccc2O)nnc1-c1ccccc1	Pf growth 48h inconclusive, Pf growth 96h inconclusive
CCOC(=O)C1(Cc2ccc(Cl)cc2)CCN(C(=O)c2sc(C)nc2C)CC1	Pf growth 48h inconclusive, Pf growth 96h inconclusive
C=CCNc1sc(C(=O)c2ccccc2)c(N)c1-c1nc2ccccc2s1	Pf growth 48h inconclusive, Shiga toxin inh 73, Pf growth 96h inconclusive | CHX counter-2 inconclusive
CC(C)CNC(=O)c1noc2c1CCCC2	Shiga toxin inh 51 | CHX counter-2 inactive
C=CCc1cc(C)ccc1OCC(O)CN1CCN(c2ccccc2)CC1 (stereo not drawn)	Shiga toxin inh 33 | CHX counter-2 inactive
CON(C)S(=O)(=O)c1cccc(C(=O)NC2CCSc3ccccc32)c1 (stereo not drawn)	Shiga toxin inh 77 | CHX counter-2 inactive
O=C1c2ccccc2C(=O)c2c1ccc1c(=O)n(C3CCCCC3)[nH]c21	Pf growth 48h inconclusive, Shiga toxin inh 27 | CHX counter-2 inactive
O=C(Nc1ccccc1)Nc1nnc(CSCc2ccccc2Cl)s1	Pf growth 96h inconclusive
Cc1ccc(C(=O)NCC(=O)OCCCOC(=O)CNC(=O)c2ccc(C)c(C)c2)cc1C	none (no result: LmPK inhibitor, CHX counter-1, Shiga toxin inh)
CC(=O)c1ccc2noc(-c3ccc(F)cc3)c2c1	Shiga toxin inh 52 | CHX counter-2 inactive
CCC(=O)N1CCN(c2ccccc2NC(=O)c2ccc([N+](=O)[O-])o2)CC1	Pf growth 48h inconclusive, Shiga toxin inh 55 | CHX counter-2 inconclusive
COc1cccc(-c2noc(CCC(=O)NCCc3ccccc3)n2)c1	Shiga toxin inh 49 | CHX counter-2 inactive
NC(=O)[C@@H]1CCCN1C(=O)c1ccc2nc(Cc3cccc(Cl)c3)oc2c1	Shiga toxin inh 24, Pf growth 96h 10µM | CHX counter-2 inactive
COc1ccc(N=C2S/C(=C\c3ccc(C)s3)C(=O)N2CC(C)C)cc1	Pf growth 48h inconclusive, Pf growth 96h inconclusive
Cc1cc(OCC(=O)C(C)(C)C)c2c(-c3ccccc3)cc(=O)oc2c1	none
O=C(O)C/C(=C\c1cc(Br)cs1)c1nc2ccccc2o1	Shiga toxin inh 40 | CHX counter-2 inactive
O=C(O)c1cn(Cc2ccccc2)nc1-c1cccnc1	none
COc1ccc(C(C)(C)C)cc1NC(=O)c1ccc2c(c1)SC1=NS(=O)(=O)CCN12	Shiga toxin inh 40 | CHX counter-2 inactive
O=C(Nc1ccccc1)c1ccccc1O	Pf growth 48h inconclusive, Shiga toxin inh 59 | CHX counter-2 22µM
COCCN1C(=O)C(=O)/C(=C(/O)c2ccc(S(=O)(=O)N3CCOCC3)cc2)C1c1cccc(Cl)c1 (stereo not drawn)	Pf growth 48h inconclusive
CC1(C)OC(=O)C(=NNc2ccccc2)C(=O)O1	Shiga toxin inh 36 | CHX counter-2 inactive
COc1ccccc1NC(=S)N1CC(C)(C)C1=O	Pf growth 96h inconclusive (no result: Pf growth 48h)
O=C(O)CC1c2ccccc2CCN1S(=O)(=O)c1ccc(F)cc1 (stereo not drawn)	Pf growth 96h inconclusive
O=C(Nc1ccccc1)c1ccc[nH]1	Shiga toxin inh 40 | CHX counter-2 inactive
CCCc1ccc(OCCNC(C)=O)cc1	Pf growth 96h inconclusive
Cc1sc(NC(=O)CCCC(=O)O)c(C(N)=O)c1-c1ccccc1	Shiga toxin inh 74 | CHX counter-2 inconclusive
Cc1cc(N2CCCCCC2)nc(-c2ccccc2O)n1	Shiga toxin inh 59 (no result: Pf growth 96h) | CHX counter-2 inactive
O=C(Nc1cccc(C(=O)N2CCN(c3ccccc3)CC2)c1)c1ccco1	none
CN(C(=O)c1cccc(S(=O)(=O)N2CCOCC2)c1)c1c(N)n(Cc2ccccc2)c(=O)[nH]c1=O	none (no result: LmPK inhibitor, CHX counter-1, Shiga toxin inh)
COc1ccc(-c2ccc(C#N)c(SCC(=O)Nc3sc4c(c3C#N)CCC4)n2)cc1	none
Cc1ccc2nc(C)cc(N/N=C/c3cccnc3)c2c1	none
CCCCC(=O)Nc1ccc(NC(=O)C2CC2)nc1	Shiga toxin inh 41 | CHX counter-2 inactive
CCOC(=O)c1cn(Cc2ccc(C)cc2)nn1	Shiga toxin inh 45 | CHX counter-2 inactive
Cc1cccc(Cn2cc(SCC(=O)Nc3nccs3)c3ccccc32)c1	Pf growth 48h inconclusive, Shiga toxin inh 23, Pf growth 96h inconclusive | CHX counter-2 inconclusive
